Screening data as filed in PubChem.
Sampled rows, rich in hits. Any-hit rate of the full collection: about 5.4%.
VP16 counter – VP16 counterscreen qHTS for inhibitors of ROR gamma transcriptional activity; Potency, µM (series often up to 53.6 µM), without a hit: at the highest dose activity, negative = inhibition, hits mostly inhibitors; AID 2546, 2010; Drosophila S2 Gal4-VP16 UAS-luciferase, luminescence, 20 h; 3.5% of 310,000 active;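 also: Gal4-VP16 expression switched on by copper sulfate through the metallothionein promoter; potency is read from the fitted curve at half-maximal effect; % is scaled to controls: 0 for no effect and ±100 for the full control effect; nearly all actives have a fitted effect of over 50% in size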
p53 reactivator – qHTS assay for re-activators of p53 using a Luc reporter; H1299 p53-A138V BP100-luciferase reporter, luminescence, 24 h; Potency, µM (series often up to 92.2 µM), without a hit: at the highest dose activity change, positive = activation, actives largely listed as activators; 0.063% of 320,000 active; AID 504706, 2011; also: potency is read from the fitted curve at half-maximal effect; % of control where 0% means no effect; nearly all actives have a fitted effect of over 45% in size
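H1299 (p53-null), stable ts p53-A138V + BP100-Luc; 1000 cells/well, Opti-MEM/10% FBS; cpd 4 pt, 1:5; 24 h, 37 deg C, 5% CO2; detection reagent 10 min RT; luminescence.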
Six1-Eya2 blk – qHTS Assay for Inhibitors of the Six1/Eya2 Interaction; Homeobox protein SIX1 (Homo sapiens) + Protein phosphatase EYA2 (Homo sapiens), …; AlphaScreen GST-Six1/His-Eya2 binding, biochemical; stronger effect = lower value; activity change, % (concentration not given with the values); 0.56% of 360,000 active; in the data active = activity change below about -65%; inconclusive = mostly about -30% to -63%; also: % is scaled to controls: 0 for no effect and ±100 for the full control effect
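AlphaScreen luminescence read after one hour at 37 °C in darkness. Pin-transferred compounds met GST-Six1 and His-Eya2 protein (5X stock 250 nM/500 nM) plus glutathione donor and Ni-chelate acceptor beads (5X, 50 ug/mL).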
CtBP-E1A blk – qHTS Assay for Inhibitors of the CtBP/E1A Interaction; CtBP / adenovirus E1A interaction (AlphaScreen); AlphaScreen GST-E1A/His-CtBP binding, 1536-well; stronger effect = lower value; activity change, % (no concentration beside the values); 0.49% of 340,000 active; in the data active = activity change below about -65%; inconclusive = mostly about -30% to -63%; also: % is scaled to controls: 0 for no effect and ±100 for the full control effect
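Protein mix (5X: 125 nM each GST-E1A, His-CtBP) was incubated with pinned compound 2 h at 37 deg C in dark, in 50 mM Tris pH 8.0 buffer with 300 mM NaCl. Glutathione donor and nickel acceptor beads followed; AlphaScreen signal read after 1 h.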
RORgamma inh – qHTS for inhibitors of ROR gamma transcriptional activity; Nuclear receptor ROR-gamma (Mus musculus), P51450; Potency, µM (doses to about 53.6 µM), for inactives: at the top dose activity change, negative = inhibition, most hits filed as inhibitors; 5.4% of 310,000 active; Drosophila S2 Gal4-RORgamma UAS-luciferase reporter, 20 h; also: potency is read from the fitted curve at half-maximal effect; % is scaled to controls: 0 for no effect and ±100 for the full control effect; nearly all actives have a fitted effect of over 60% in size
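Drosophila S2 cells stably expressing Gal4-DBD/mouse RORγ fusion under metallothionein promoter plus UAS-luciferase; compound 1 h, then 700 uM CuSO4 induction for 20 h at ambient temperature; inhibition read as reduced luminescence.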
Starred values were filed as active, the others as inactive; ? = inconclusive; nt = not tested or not shown; [ ] = another dose, or the depositor's remark. Unless noted, calls follow the shape of the dose curve; as a rule, active = well fitted curve in the direction sought with a large enough effect; inconclusive = small, poorly fitted or top-dose-only effect, or another doubt; inactive = no such curve, though single readings can be large; an effect the other way counts as inactive or inconclusive.

SMILES	VP16 counter	p53 reactivator	Six1-Eya2 blk	CtBP-E1A blk	RORgamma inh
O=c1c(-c2cc(F)cc(F)c2)nc2cnc(N3CCOCC3)nc2n1C1CC1	-16%	nt	nt	nt	-12%
CC(C)c1ccc(OCC(=O)NNC(=S)NC(=O)c2cccs2)c(Br)c1	-1%	1%	7	0	13%
O=C(Nc1ccc(C(=O)O)cc1)/C(=C\c1ccc([N+](=O)[O-])cc1)NC(=O)c1ccco1	nt	nt	4	7	nt
O=c1c(-c2cccs2)nc2cncnc2n1-c1ccccc1	8%	nt	nt	nt	10%
CCOC(=O)c1cnc(-n2nc(C)cc2C)nc1NCCc1ccccc1	1.8µM*	5%	-8	?	0.89µM*
C/C(CC(=O)NC1CCCCC1)=N\NC(=O)c1ccc(Br)cc1	11µM*	5%	4	-5	13µM*
O=S(=O)(Nc1cccc(CCc2ccccn2)c1)c1ccc2ccccc2c1	2.5µM*	-2%	6	2	7.9µM*
COc1ccc(C(=O)Nc2nc3ccc(S(C)(=O)=O)cc3s2)cc1	-2%	19%	-1	-2	14%
Cc1ccc2c(c1)C1C=CCC1C(C(=O)O)N2 (stereo not drawn)	-7%	-4%	nt	nt	-11%
COc1ccc(NCc2nnc(SCC(=O)Nc3nc(-c4ccccc4)cs3)n2-c2ccccc2)cc1	5µM*	0%	-1	-6	8%
O=C(O)c1cccc(N/N=C/c2cn(-c3ccccc3)nc2-c2cccs2)c1	23%	0%	-11	1	?
COc1ccc(/C=C2\SC(=S)N(CCC(=O)Nc3ccc(O)cc3)C2=O)cc1	21%	nt	4	6	-30%
COc1ccc(NC(=S)N2CCCN(Cc3cccc(Cl)c3)C2)cc1	3%[10 µM]	7%	-9	-14	13µM*
CCC(C)Cn1c(C)nc2ccccc21 (stereo not drawn)	13µM*	-1%	4	7	13µM*
Nc1nc(-c2ccc([N+](=O)[O-])cc2)cc(=O)[nH]1	nt	nt	-3	-1	nt
COc1ccc(S(=O)(=O)Nc2cc(C)on2)cc1	4%	0%	10	8	-8%
CCOc1cccc(-c2c(C(=O)N/N=C/c3cccs3)nnn2-c2nonc2N)c1	11µM*	-7%	-1	-8	7.1µM*
O=C(CCCN1C(=O)C2CC=CCC2C1=O)Nc1ccccc1F (stereo not drawn)	-2%	-1%	11	5	-9%
CCCc1ccc(Oc2cn[nH]c2-c2ccc(O)cc2O)cc1	-27%	10%	-5	-8	16µM*
CC(=O)Nc1ccn(C2CC3OCC(NC(=O)C4CCCN4C(=O)OC(C)(C)C)C3O2)c(=O)n1 (stereo not drawn)	-12%	nt	nt	nt	1%
O=C(CSc1ccc(-c2ccco2)nn1)NCc1ccc(Cl)cc1	-7%	-21%	0	-1	19%
CCC(C(=O)NNC(=O)c1cnccn1)c1ccccc1 (stereo not drawn)	16µM*	9%	-6	-9	11µM*
Cc1ccc(C(=O)N/N=C2\SCC(=O)N2c2cc(C)ccc2C)cc1	13µM*	2%	1	8	?
COc1cccc(/C=C2\SC(=S)N(CCCC(=O)NC3=NCCS3)C2=O)c1	0.71µM*	-6%	-22	?	0.56µM*
COC(=O)c1ccccc1-c1ccc(/C=N/Nc2nc(N3CCCC3)nc(N3CCCC3)n2)o1	?	0%	1	7	?
SMILES	VP16 counter	p53 reactivator	Six1-Eya2 blk	CtBP-E1A blk	RORgamma inh
C=CCn1c(=S)[nH]c2cc(-c3ccccc3)sc2c1=O	2µM*	9%	-2	-5	1µM*
Cc1ccc(/C=C/C(=O)c2nc3ccccc3[nH]2)cc1	?	13%	2	-1	6.3µM*
CC(c1ccccn1)N(Cc1ccco1)C(=S)Nc1cccc(F)c1 (stereo not drawn)	?	12%	-1	-1	13µM*
CS(=O)(=O)N(Cc1ccc(F)cc1)Cc1nc2ccccc2c(=O)[nH]1	1%	3%	0	3	-14%
CC1=NN(C(=O)Cc2ccc([N+](=O)[O-])cc2)C(O)(c2ccccc2)C1 (stereo not drawn)	13µM*	-7%	15	47	8.9µM*
C/C(=N\NC(=S)NCCc1ccccc1)c1ccc(Cl)cc1	3.2µM*	?	-18	-18	3.5µM*
CN1CCC2(CC1)N=C(c1ccc(F)cc1)C(=S)N2C(=O)c1ccc(C(C)(C)C)cc1	?	21%	12	-5	13µM*
CC(C)OC(=O)CSc1ncnc2c1cnn2Cc1ccccc1	4%	-1%	7	13	1%[10 µM]
CCn1c(SCC(=O)NC(=O)NCc2ccco2)nc2sc(C)c(C)c2c1=O	?	1%	-7	-1	-16%
O=C(NCc1ccc(Br)cc1)OC1CC2CC1[C@H]1CCCCN1C2=O (stereo partly drawn)	nt	nt	-5	1	nt
CN(C(=S)NC(=O)/C=C/c1ccc(F)cc1)C1CCCCC1	2.5µM*	0%	-13	-6	1.3µM*
COC(=O)CSc1nnc(CNc2nc(-c3ccccc3)cs2)n1C	-5%	-2%	?	-27	0%
COc1cc(C2C=C(c3cccs3)Nc3ncnn32)cc(OC)c1OC (stereo not drawn)	?	-3%	-23	-7	?
Cc1ccc(C(=O)Nc2ncc(Cc3ccc(SC(F)F)cc3)s2)cc1	?	?	6	4	13µM*
CC(C)(C)c1ccc(C(=O)C2CCCN(C(=O)c3ccccn3)C2)cc1 (stereo not drawn)	14µM*	5%	18	0	-41%
Cc1cccc(N2CCN(C(=O)CCc3nc4ccccc4c(=O)[nH]3)CC2)c1C	nt	5%	7	4	nt
COc1cccc(C2=Nn3c(nnc3-c3ccc(OC)cc3OC)SC2)c1	-9%	nt	nt	nt	5%
O=C1C=C(Nc2cccnc2)c2ccccc2C1=O	nt	nt	0	-11	nt
COc1cc(NC(=O)c2cccs2)c(OC)cc1NC(=O)CCC(=O)Nc1ccc2ncccc2c1	?	-2%	-69*	nt	?
CC1(C)Cc2cccc(OCC(=O)NCc3cccs3)c2O1	nt	1%	11	-1	nt
O=C(Nc1nccs1)c1cc(-c2ccccn2)nc2c(Cl)cccc12	6.3µM*	-4%	-10	-3	5µM*
CCCN(CC(=O)Nc1ccccc1OC)C(=O)c1ccc(COc2ccccc2)o1	nt	-1%	-5	-1	nt
